Compound activity (PubChem)
Hits are enriched below; roughly 8.3% of the tested compounds scored in any of these assays.
RORg inh = qHTS for inhibitors of ROR gamma transcriptional activity; Drosophila S2 Gal4-RORgamma UAS-luciferase reporter, 20 h; Potency, µM (series often up to 53.6 µM), inactives show at the highest dose activity change, negative = inhibition, hits mostly inhibitors; hit rate 5.4% among 310,000; further: potency means the concentration at half of the fitted maximal effect; on the % scale 0 is the no-effect control and ±100 the full control effect; nearly all actives have a fitted effect of over 60% in size
Target sequence (P51450 whole entry, looked up, the tested form may be a part): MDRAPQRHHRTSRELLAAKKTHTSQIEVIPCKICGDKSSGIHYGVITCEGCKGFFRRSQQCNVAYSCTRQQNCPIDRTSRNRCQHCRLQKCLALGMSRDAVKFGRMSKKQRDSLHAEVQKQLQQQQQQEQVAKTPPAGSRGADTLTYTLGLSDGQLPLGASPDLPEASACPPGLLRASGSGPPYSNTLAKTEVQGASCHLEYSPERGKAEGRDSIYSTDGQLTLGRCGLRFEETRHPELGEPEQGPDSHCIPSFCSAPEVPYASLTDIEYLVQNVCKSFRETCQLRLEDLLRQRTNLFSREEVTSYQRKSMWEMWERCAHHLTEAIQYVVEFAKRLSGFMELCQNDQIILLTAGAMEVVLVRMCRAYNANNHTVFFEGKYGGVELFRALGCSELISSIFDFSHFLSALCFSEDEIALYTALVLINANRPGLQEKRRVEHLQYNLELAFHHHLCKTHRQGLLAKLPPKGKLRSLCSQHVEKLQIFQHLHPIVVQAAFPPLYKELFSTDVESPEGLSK
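Read-out: Photinus luciferase luminescence; inhibitors lower reporter signal. Insect Schneider cells with Gal4-ROR gamma fusion under metallothionein promoter, UAS reporter; 700 uM final copper sulfate induction, 20 hr, ambient temperature.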
SW480 rerep = A quantitative high throughput screen for small molecules that induce DNA re-replication in SW480 colon adenocarcinoma cells | SW480 DNA re-replication, Hoechst DNA content imaging, 48 h | AID 624297, 2012 | Potency, µM (highest dose often 46.1 µM), for the others: at the highest dose re-replication activation, hits mostly activators | hit rate 1.8% among 340,000; further: potency means the concentration at half of the fitted maximal effect; % of control where 0% means no effect; nearly all actives have a fitted effect of over 55% in size
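Cells (250 per well) received 23 nL compound or DMSO by pin tool and were kept 48 hr at 37 C, 5% CO2. Nuclei were then stained with Hoechst for 40 min and scanned for DNA content.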
Giardia kill = Small Molecules that selectively kill Giardia lamblia: qHTS | activity change, % at 7.66 µM, hits read low | Giardia lamblia trophozoite viability | hit rate 0.15% among 340,000; in the data active means activity change below about -80%; inconclusive means between about -30% and that limit;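 further: parasites exposed to compound for two days anaerobically before the ATP read; on the % scale 0 is the no-effect control and ±100 the full control effect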
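Each well holds 100 Giardia trophozoites and compound. After two days (48 hrs) at 37 deg C in anaerobic conditions, ATP is quantified by luminescence.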
MCF10A rereplic = A quantitative high throughput screen for small molecules that induce DNA re-replication in MCF 10a normal breast cells; MCF 10A DNA re-replication, Hoechst nuclear intensity, 48 h; Potency, µM (highest dose often 46.1 µM), without a hit: at the highest dose activity, positive = re-replication, usual class: activators; hit rate 2.9% among 350,000; further: potency means the concentration at half of the fitted maximal effect; % of control where 0% means no effect; nearly all actives have a fitted effect of over 50% in size
BCR signal inh = qHTS Assay to Find Inhibitors of Chronic Active B-Cell Receptor Signaling. Potency, µM (highest dose often 46.1 µM), for the others: top-dose activity change, negative = inhibition, hits mostly inhibitors. ABC-DLBCL IkBa-CBG/CBR reporter, luminescence ratio, 4 h. hit rate 0.05% among 340,000; active means well fitted inhibition curve with a large enough effect in the signal ratio, with a control signal flat, not every such curve was filed as active; inconclusive means small, poorly fitted or top-dose-only effect, or effect the other way, or a change in a side signal; the % refers to the signal ratio;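 further: potency means the concentration at half of the fitted maximal effect; plate controls were basal doxycycline-induced cells for no effect and cells given 10 µM MG132 for full effect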
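TMD8 ABC-DLBCL cells carrying doxycycline-inducible green luciferase fused to IkappaBalpha plus unfused red luciferase were exposed to compounds (up to 46 uM) for 4 hrs at 37C. Activity came from the overlap-corrected green/red luminescence ratio.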
Gal4-VP16 FLuc = VP16 counterscreen qHTS for inhibitors of ROR gamma transcriptional activity; Drosophila S2 Gal4-VP16 UAS-luciferase, luminescence, 20 h; Potency, µM (series often up to 53.6 µM), without a hit: at the highest dose activity, negative = inhibition, usual class: inhibitors; hit rate 3.5% among 310,000;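 further: Gal4-VP16 expression switched on by copper sulfate through the metallothionein promoter; potency means the concentration at half of the fitted maximal effect; on the % scale 0 is the no-effect control and ±100 the full control effect; nearly all actives have a fitted effect of over 50% in size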
An asterisk follows results filed as active; ? = inconclusive; . = no result shown; [ ] = dose if it differs, or a comment. Unless noted, the call rests on the fitted dose curve; in most records, active means well fitted curve in the direction sought with a large enough effect; inconclusive means small, poorly fitted or top-dose-only effect, or another doubt; inactive means no such curve, though single readings can be large; an effect the other way counts as inactive or inconclusive.

SMILES	RORg inh	SW480 rerep	Giardia kill	MCF10A rereplic	BCR signal inh	Gal4-VP16 FLuc
O=C(O)CCCn1cc(NC(=O)COc2ccccc2F)cn1	-40%	-9%	6	-7%	?	-1%
CCN(CC)CCCN(Cc1cc2cc(OC)ccc2[nH]c1=O)C(=O)Nc1ccc(F)cc1	-21%	?	-22	2.9µM*	?	1%
Cc1cccc(OCC(=O)NNc2c3ccccc3nc3ccccc23)c1	3.5µM*	-4%	-9	0%	?	5µM*
O=Cc1cccnc1SCc1ccccc1	.	2.6µM*	5	20%	.	.
Cc1cc(/C=C2\C(=N)N3N=CSC3=NC2=O)c(C)n1Cc1ccccc1	?	-10%	?	29µM*	1%	?
CCc1nc2ccccc2c(C(=O)OCc2nc3ccccc3c(=O)[nH]2)c1C	.	12µM*	-1	21µM*	?	.
Cc1onc(-c2ccccc2)c1C(=O)NC(C)c1ccc2c(c1)OCO2 (stereo not drawn)	0%	0%	-7	11%	?	1%
COc1cc(C2/C(=C(\O)c3ccc4c(c3)CC(C)O4)C(=O)C(=O)N2CCCn2ccnc2)cc(OC)c1OC (stereo not drawn)	-13%	-33%	-10	0%	-7%	-13%
COc1ccc(/C=C(\C#N)C(=O)NCc2ccccc2)cc1O	11%	?	38	?	?	-5%
CCOc1ccc(S(=O)(=O)N2CCC(C(=O)NCc3cccnc3)CC2)cc1	7%	2%	20	1%	6%	-4%
Cc1ccc(OCCCCCCN2CCNCC2)cc1	.	?	-1	?	.	.
Cc1ccc(N(C(C)C(=O)N2CCC(C)CC2)S(C)(=O)=O)cc1C (stereo not drawn)	-42%	?	0	-14%	2%	4%[0.365 µM]
COc1ccc(-c2noc(CCC(=O)NC3CCCCCC3)n2)cc1	25%	?	1	?	3%	-6%
Cc1cccc(NNC(N)=S)c1C	10µM*	-3%	7	-6%	-14%	?
Cn1cccc1C(=O)NCCc1ccc(Cl)cc1	?	-4%	-30	-5%	?	15%
CCOC(=O)CNC(=O)O[C@@H]1C(=O)c2cc(Br)ccc2O[C@H]1c1ccc2c(c1)OCO2	-7%	.	.	.	.	-19%
C=CCNC(=S)N/N=C(\C)c1ccc(OC)cc1	0.71µM*	?	-11	8%	?	1.1µM*
COc1ccc(S(=O)(=O)Nc2cc(OC)cc3cccnc23)cc1	2.5µM*	.	.	.	.	?
O=C(NCC1CCCO1)c1ccc(N2CCCCC2)nc1 (stereo not drawn)	?	-9%	-14	-6%	-2%	8%
CN(C)CCN1C(=O)c2cccc3cc([N+](=O)[O-])cc(c23)C1=O	.	1.5µM*	-20	?	.	.
CN[C@H](C)CCC=C(C)C	2%	3%	.	24µM*	.	-11%
CCC1S/C(=N/N=C/c2ccco2)N(Cc2ccccc2)C1=O (stereo not drawn)	29%	15%	8	16%	21%	-16%
O=S(=O)(c1ccc(OCC(O)CNC23CC4CC(CC(C4)C2)C3)c(Cl)c1)N1CCOCC1 (stereo not drawn)	?	16µM*	24	?	4%	-9%
O=c1c2ccccc2cnn1CCOc1cccc(Br)c1	10%	0%	-1	14%	14%	-5%
CC(=O)Oc1ccc(-c2ccc(C(=O)Nc3cccc(S(=O)(=O)N4CCOCC4)c3)cc2)cc1	28%	-1%	-13	-6%	?	-11%
